Records with an inconclusive call do not appear. Activity calls are given as the source filed them. The call rests on the fitted dose curve.

Thyroid hormone receptor beta (Homo sapiens), sequence (P10828 whole entry, looked up): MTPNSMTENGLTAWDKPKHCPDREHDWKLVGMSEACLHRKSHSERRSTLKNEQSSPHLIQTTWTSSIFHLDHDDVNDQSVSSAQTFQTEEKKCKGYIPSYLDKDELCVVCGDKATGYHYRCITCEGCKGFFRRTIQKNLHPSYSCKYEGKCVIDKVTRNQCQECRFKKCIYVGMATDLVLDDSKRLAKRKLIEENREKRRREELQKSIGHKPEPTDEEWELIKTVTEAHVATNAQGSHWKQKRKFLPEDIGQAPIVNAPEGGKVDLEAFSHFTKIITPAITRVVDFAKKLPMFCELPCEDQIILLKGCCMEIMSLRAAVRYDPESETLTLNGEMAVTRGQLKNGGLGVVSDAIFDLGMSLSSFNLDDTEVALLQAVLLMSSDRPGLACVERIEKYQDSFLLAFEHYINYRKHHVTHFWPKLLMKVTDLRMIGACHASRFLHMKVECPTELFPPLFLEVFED

This test addresses Thyroid hormone receptor beta (Homo sapiens) (UniProt P10828). Kind of test: Gene Reporter Secondary Assay for Inhibitors of the Interaction of Thyroid Hormone Receptor and Steroid Receptor Coregulator 2 in a Thyroid Receptor Assay. The conditions noted are these: WRO cells TRb DR4-TRE luciferase reporter, T3, 20 h. From the text:
NIH Molecular Libraries Probe Production Network [MLPCN] NIH Chemical Genomics Center [NCGC] MLPCN Grant: DK058080 Assay Provider: R. Kip Guy, St. Jude Children's Research Hospital NCGC Assay Overview: Thyroid receptor (TR) regulates many homeostatic processes including basal metabolism, cardiovascular function, body weight, and lipid trafficking. TR modulators are potential therapeutics for obesity and hyperlipidemias but current thyroid analogs have undesirable side effects, particularly cardiac stimulation. This secondary assay characterized compounds identified in the qHTS for Inhibitors of the Interaction of Thyroid Hormone Receptor and Steroid Receptor Coregulator 2 (PubChem AID 1485). The human follicular thyroid carcinoma cell line WRO (kindly provided by Dr. M. D. Ringel) stably expresses TRb and a luciferase reporter gene fused to TR response element. The addition of T3 ligand elevates expression of the TRE luciferase reporter (DR4-TRE-luc).
NCGC Assay Protocol Summary: Cells were maintained in RPMI 1640 culture medium supplemented with 10% heat-inactivated FBS, 0.33 mg/ml hygromycin, 0.33 mg/ml geneticin, 50 units/ml penicillin, 50 ug/ml streptomycin. Cells were harvested and resuspended at 330,000 cells/ml in assay medium (50% DMEM 50% F-12 medium without Phenol-Red (Cellgro #16-405-CV), L-glutamine, 10% heat inactivated and charcoal treated FBS, 100 uM non-essential amino acid, 50 units/ml penicillin, 50 ug/ml streptomycin). Cells were dispensed at 8,000 cells/25 ul/well into 384 well plates (Corning 3917) and incubated 12 hr at 37 C and 5% CO2. Following transfer of 130 nL compound (ranging from 0.2 to 52 uM) and T3 (100 nM final concentration), the plates were incubated 20 hr incubation at 37 C and 5% CO2. Plates were then equilibrated at ambient temperature for 30 min, 25 ul of Bright-Glo (Promega) was added and luminescence was detected by an EnVision (PerkinElmer).
For `CS(=O)(=O)c1ccc(C(=O)OCC(=O)N2CCCC2)cc1[N+](=O)[O-]`, the Potency was 17.7 µM (active). The same measure, in the same setting: as for `CS(=O)(=O)c1ccc(C(=O)OCC(=O)NC(=O)NC2CCCCC2)cc1[N+](=O)[O-]`, the figure is 12.7 µM (active).

As for `O=C(COC(=O)c1ccc2ncsc2c1)NC(=O)C1CCCCC1`, the call was inactive. Take `CS(=O)(=O)c1ccc(C(=O)OCC(=O)N2CCOCC2)cc1[N+](=O)[O-]`: the Potency is 23 µM (active). Regarding `O=C(COC(=O)c1cccc([N+](=O)[O-])c1Cl)NC1C2CC3CC(C2)CC1C3` (centres undefined), the compound was called inactive.

Turning to `CS(=O)(=O)c1ccc(C(=O)OCC(=O)Nc2cc(C(F)(F)F)ccc2Cl)cc1[N+](=O)[O-]`, the Potency was 22.7 µM (active). Still for that read-out and setting: as for `CS(=O)(=O)c1ccc(-c2nnc(-c3ccccc3)o2)cc1[N+](=O)[O-]`, the figure is 15.7 µM (active); as for `CS(=O)(=O)c1ccc(C(=O)OCC(=O)NCC2CCCO2)cc1[N+](=O)[O-]` (centres undefined), 15.2 µM (active); as for `CC1CCCCN1C(=O)COC(=O)c1ccc(S(C)(=O)=O)c([N+](=O)[O-])c1` (centres undefined), 12.6 µM (active). Take `CCN1CCN(C(=O)COC(=O)c2ccc(S(C)(=O)=O)c([N+](=O)[O-])c2)C(C)C1` (centres undefined): the Potency is 23.5 µM (active).

As for `CN1CCN(C(=O)COC(=O)c2ccc(S(C)(=O)=O)c([N+](=O)[O-])c2)CC1`, the Potency was 33.9 µM (active). `C[S+](=O)([O-])c1ccc(C(=O)OCC(=O)N2CCN([S+](C)(=O)[O-])CC2)cc1[N+](=O)[O-]`: the call was inactive. Consider `CS(=O)(=O)c1ccc(C(=O)OCC(=O)N2Cc3ccccc3C2)cc1[N+](=O)[O-]`, for which the Potency is 12.6 µM (active). With `CCN1CCN(C(=O)COC(=O)c2ccc(S(C)(=O)=O)c([N+](=O)[O-])c2)CC1C` (centres undefined), the Potency is 26.3 µM (active). `CC(=O)c1cccc(NC(=O)C(C)OC(=O)c2ccc(S(C)(=O)=O)c([N+](=O)[O-])c2)c1` (centres undefined): the Potency is 14.9 µM (active).

As for `O=C(COC(=O)c1cc([N+](=O)[O-])ccc1F)NC1C2CC3CC(C2)CC1C3` (centres undefined), the outcome was inactive.

Consider `COc1cccc(CNC(=O)COC(=O)c2ccc(S(C)(=O)=O)c([N+](=O)[O-])c2)c1`, for which the Potency was 21.5 µM (active). Take `O=C(COC(=O)c1ccc(C(F)(F)F)cc1)NC(=O)C1CCCCC1`: the outcome was inactive. Consider `CCN(CC)C(=O)COC(=O)c1ccc(S(C)(=O)=O)c([N+](=O)[O-])c1`, for which the Potency was 16.8 µM (active). On the same count and under the same terms, the figure for `Cc1ccc(F)cc1NC(=O)COC(=O)c1ccc(S(C)(=O)=O)c([N+](=O)[O-])c1` is 17.9 µM (active). For the compound `CC1(C)C2CCC1(C)C(NC(=O)COC(=O)c1ccc(S(C)(=O)=O)c([N+](=O)[O-])c1)C2` (centres undefined), the Potency is 12.9 µM (active). As for `O=C(COC(=O)c1ccc(Cl)c([N+](=O)[O-])c1)NC1C2CC3CC(C2)CC1C3` (centres undefined), the result was inactive. For `Cc1ccccc1NC(=O)COC(=O)c1ccc(S(C)(=O)=O)c([N+](=O)[O-])c1`, the Potency is 22.9 µM (active). Take `O=C(COC(=O)c1ccc(F)c([N+](=O)[O-])c1)NC1C2CC3CC(C2)CC1C3` (centres undefined): the compound was called inactive. For the compound `CC(=O)Nc1cccc(C(=O)OCC(=O)NC(=O)C2CCCCC2)c1`, the outcome was inactive.

With `C[S+](=O)([O-])c1ccc(C(=O)OCC(=O)NC2C3CC4CC(C3)CC2C4)cc1` (centres undefined), the compound was classed as inactive. As to `CS(=O)(=O)c1ccc(-c2nnc(-c3ccccc3)s2)cc1[N+](=O)[O-]`, the Potency was 11.1 µM (active). Turning to `O=C(COC(=O)c1cc([N+](=O)[O-])ccc1Cl)NC1C2CC3CC(C2)CC1C3` (centres undefined), the outcome was inactive.

With `Cc1cc(C(=O)OCC(=O)NC(=O)C2CCCCC2)ccc1[N+](=O)[O-]`, the result was inactive. For the compound `CC(=O)N1CCN(C(=O)COC(=O)c2ccc([S+](C)(=O)[O-])c([N+](=O)[O-])c2)CC1`, the compound was classed as inactive.

As for `C[S+](=O)([O-])c1ccc(C(=O)OCC(=O)N2CCNC(=O)C2)cc1[N+](=O)[O-]`, the call was inactive. Take `CS(=O)(=O)c1ccc(C(=O)OCC(=O)N2CCc3ccccc32)cc1[N+](=O)[O-]`: the Potency is 18.6 µM (active). With `O=C(COC(=O)c1cccc([N+](=O)[O-])c1)NC1C2CC3CC(C2)CC1C3` (centres undefined), the call was inactive. With `CS(=O)(=O)c1ccc(C(=O)OCC(=O)N2CC(=O)Nc3ccccc32)cc1[N+](=O)[O-]`, the Potency is 15.8 µM (active).

For the origin of these results see PubChem BioAssay AID2479 (National Center for Advancing Translational Sciences (NCATS), 2010).
